These results are taken from PubChem BioAssay (Tox21).

Assay [1] can be described thus: qHTS assay to identify small molecule agonists of the hypoxia (HIF-1) signaling pathway - cell viability counter screen (AID 1224844; calls by dose curve; further: nearly all actives have a fitted effect of over 50% in size; further: potency means the concentration at half of the fitted maximal effect). In short, it runs like this:
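Same wells as the HIF-1 reporter screen; ME-180 cells carrying HRE-bla, 17 hr treatment at 37C; CellTiter-Glo luminescence read after 30 min at room temperature.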

Assay [2] in a line: qHTS assay to identify small molecule agonists of H2AX - cell viability counter screen (AID 1224847; calls by dose curve; further: nearly all actives have a fitted effect of over 30% in size; further: potency means the concentration at half of the fitted maximal effect). An outline of the steps:
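Compounds tested at 15 concentrations were incubated 3 hr at 37C with wild-type CHO-K1 cells; cellular ATP-based luminescence (CellTiter-Glo) indicated viability.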
On the technique in general: In qHTS, concentration-response curves come from the screen itself.

The nature of assay [3]: qHTS assay to identify small molecule antagonists of the estrogen related receptor (ERR) signaling pathway from Tox21 library (AID 1224848). Further: nearly all actives have a fitted effect of over 50% in size. Further: potency means the concentration at half of the fitted maximal effect. In short, it runs like this:
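Quantitative high-throughput format: ERR reporter cells (2,000/well) pre-incubated 6 h, treated 18 h at 37 C with compounds in DMSO alongside positive and negative controls, then read by ONE-Glo luminescence.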

Assay [4] in a line: qHTS assay to identify small molecule agonists of the estrogen related receptor (ERR) signaling pathway from Tox21 library (AID 1224849; calls by dose curve; further: nearly all actives have a fitted effect of over 15% in size). As to conditions: ERR reporter cell line, ONE-Glo luciferase, 18 h; at 92.4 µM (top of the series) unless noted. In short, it runs like this:
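Reporter cells (ERR, NTP source) treated with Tox21 10K compounds 18 h, 37 C. Readout: ONE-Glo luminescence, 30 min RT.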

The nature of assay [5]: qHTS RealTime-Glo MT Cell Viability Assay in HepG2 cells - 24 hour (AID 1224867). Further: nearly all actives have a fitted effect of over 50% in size. Further: potency means the concentration at half of the fitted maximal effect. In short, it runs like this:
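Viability was tracked continuously by NanoLuc luminescence from prosubstrate reduced by living HepG2 cells, at successive time points over 40 h of compound exposure. Cells with reagent were preincubated 5 h at 37 °C before compound addition.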

Assay [6] in a line: qHTS RealTime-Glo MT Cell Viability Assay in HEK293 cells - 32 hour (AID 1224868). Further: nearly all actives have a fitted effect of over 50% in size. Further: potency means the concentration at half of the fitted maximal effect. In short, it runs like this:
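Viability tracked continuously by luminescence as live cells reduce a prosubstrate for NanoLuc; HEK293 cells preincubated 5 h, compound-treated at 37 C, and read at 0, 8, 16, 24, 32 and 40 h.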

Assay [7] in a line: A CellTox Green Cytotoxicity Assay to monitor cytotoxicity in HEK293 cells - 0 hour (AID 1224869). Further: nearly all actives have a fitted effect of over 50% in size. In short, it runs like this:
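Homogeneous no-lysis format: HEK293 cell suspension mixed with CellTox Green reagent, seeded, incubated 5 h at 37 C/5% CO2, then dosed by pintool with compound in DMSO.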

A short description of assay [8]: qHTS assay to identify small molecule agonists of the hypoxia (HIF-1) signaling pathway (AID 1224846; active means well fitted activation curve with a large enough effect in the signal ratio in the repeat runs, not every such curve was filed as active; the % refers to the signal ratio). In short, it runs like this:
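In ME-180 cells bearing an HRE-bla construct, 17 h treatment with DMSO-dissolved compounds at 37C was followed by CCF4-AM loading to quantify reporter induction.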

The nature of assay [9]: qHTS RealTime-Glo MT Cell Viability Assay in HepG2 cells - 40 hour (AID 1224870). Further: nearly all actives have a fitted effect of over 50% in size. Further: potency means the concentration at half of the fitted maximal effect. An outline of the steps: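 HepG2 cells (600/well) mixed with RealTime-Glo MT reagent, settled 5 h at 37 C/5% CO2 before compound addition. Nonlytic NanoLuc luminescence from viable-cell prosubstrate reduction read repeatedly during 40 h treatment at 37 C.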
Assay [10] in a line: qHTS assay to identify small molecule agonists of H2AX (AID 1224845; active means well fitted activation curve with a large enough effect in the signal ratio in the repeat runs, not every such curve was filed as active; the % refers to the signal ratio). In short, it runs like this: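 Wild-type CHO-K1 cells, plated overnight, exposed 3hr at 37C to 15 concentrations (0.76% DMSO final). Lysed, then HTRF anti-pH2AX (S139) cryptate and anti-H2AX-d2 antibodies, 24 hr room temperature; 665/620 nm emission read.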

Results filed as inconclusive are left out. Some structures have more than one record in an assay (separate samples or runs), and their calls can disagree. Activity calls are given as the source filed them. Unless noted, the call rests on the fitted dose curve; in most records, active means well fitted curve in the direction sought with a large enough effect in the repeat runs; inconclusive means weak or mixed curves; inactive means no such curve, though single readings can be large; an effect the other way counts as inactive or inconclusive.
On the % scale 0 is the no-effect control and ±100 the full control effect.

In the case of `Cc1cc(O)c(C(C)(C)C)cc1C(C)(C)C`, the Potency was 43.6 µM (active) in [1]; 50.5 µM (active) in assay [2]; 61.1 µM (active) in assay [3]; 43.6 µM (active) in assay [5]; 17.4 µM (active) in assay [6]. For the same molecule, the activity change, positive = activation in [4] is -68.9% (inactive). In addition, in [7], the Potency entry is “inactive”.

Turning to `CC1=NC(C)OC1C` (stereo not given), the Potency result in assay [1], in [8], in [5], in assay [7] and in assay [9] was “inactive” throughout.

As to `COc1cc(/C=C/C(=O)O[C@H]2CC[C@]34C[C@]35CC[C@]3(C)[C@@H]([C@H](C)CCC=C(C)C)CC[C@@]3(C)[C@@H]5CC[C@H]4C2(C)C)ccc1O`, the Potency result in assay [1], in [8], in assay [2], in [3], in assay [5] and in assay [6] was “inactive” throughout. Further, the Potency entry in [7] and in assay [9] was “inactive” in each case. In [4], the activity change, positive = activation is -5.43% [at 42.5 µM] (inactive).

Regarding `COC(=O)C1=C(C)NC(C)=C(C(=O)OCCc2ccc(N3CCN(C(c4ccccc4)c4ccccc4)CC3)cc2)C1c1cccc([N+](=O)[O-])c1` (stereo not given), the Potency result in assay [1], in assay [10], in assay [5], in assay [6], in assay [7] and in [9] was “inactive” each time.

Consider `O=C1c2ccccc2Cc2ccccc21`, for which the Potency result in [1], in [8], in [2], in [5], in [7] and in assay [9] was “inactive” in each case. For the same molecule, in assay [4], the activity change, positive = activation is -18.6% (inactive).

Regarding `O=C1C=CC(=O)N1`, the Potency in [1] was 11.3 µM (active); in [2], 82.2 µM (active); in assay [5], 22.5 µM (active); in assay [6], 12.6 µM (active); in assay [9], 22.5 µM (active). For the same molecule, the Potency result in [3] and in assay [7] was “inactive” in each case. Further, in assay [4], the activity change, positive = activation was -71.7% (inactive).

`CCCCCCCCCCCCCCCC[N+](C)(C)CCN(Cc1ccc(OC)cc1)c1ncccn1`: the Potency was 21.3 µM (active) in [1]; 43.8 µM (active) in assay [2]; 21.1 µM (active) in assay [3]; 6.74 µM (active) in assay [5]; 0.952 µM (active) in assay [6]. Moreover, the activity change, positive = activation in [4] was -53.6% [at 42.5 µM] (inactive). In [7], the Potency entry was “inactive”.

As to `CC(C)CCCCCCCCCCCCCCC(=O)O`, the results for the Potency in assay [1] and in assay [2] were 17.4 µM (active) and 1.6 µM (active), respectively. Besides, in [4], the activity change, positive = activation was -17% (inactive). For the same molecule, the Potency result in assay [5], in assay [7] and in assay [9] was “inactive” each time.

With `Clc1ccc(C(Cn2ccnc2)OCc2ccc(Sc3ccccc3)cc2)c(Cl)c1` (stereo not given), the Potency result in assay [1], in assay [2], in assay [6] and in assay [7] was “inactive” in each case.

As to `CC[C@H](c1ccc(O)cc1)[C@@H](CC)c1ccc(O)cc1`, the Potency was 54.9 µM (active) and inactive in [1]; 101 µM (active) and inactive in [2]; 27.5 µM (active) in assay [6]. For the same molecule, the Potency result in [5], in [7] and in assay [9] was “inactive” throughout.

For `c1cc(C(c2ccc(OCC3CO3)cc2)c2ccc(OCC3CO3)cc2)ccc1OCC1CO1` (stereo not given), the Potency result in [1], in [2] and in [7] was “inactive” throughout. Moreover, in assay [9], the Potency was 54.9 µM (active).

Consider `O=C(Oc1cccc2cccnc12)c1ccccc1`, for which the Potency is 7.56 µM (active) in assay [1], 0.133 µM (active) in [3] and 5.35 µM (active) in [9]. Further, the Potency entry in assay [5], in assay [6] and in assay [7] was “inactive” each time.

As for `CCOc1nc2cccc(C(=O)OC(C)OC(=O)OC3CCCCC3)c2n1Cc1ccc(-c2ccccc2-c2nn[nH]n2)cc1` (stereo not given), the Potency was 19.5 µM (active) in assay [1], 63.5 µM (active) in assay [2], 34.3 µM (active) in assay [3] and 9.76 µM (active) in assay [6]. Moreover, in [7], the Potency entry is “inactive”.

With `Cc1ccc(O)c2ncccc12`, the Potency result in assay [1], in assay [5], in [6] and in assay [7] was “inactive” in each case. Moreover, in assay [3], the Potency was 18.8 µM (active).

For `CCCCCCCCCCCCCCCC(=O)OC[C@H](O)[C@H]1OC(=O)C(O)=C1O`, the Potency in assay [1] was 54.9 µM (active). Moreover, the Potency entry in assay [2], in [5], in assay [6] and in assay [7] was “inactive” each time. For the same molecule, the activity change, positive = activation in [4] was -29.6% (inactive).

`COc1cc(-c2nc(NC(=O)c3cc4cc(C)cc(C)c4n3CC(=O)O)sc2CCC2CCCCC2)c(OC)cc1Cl`: the Potency in assay [1] is 25.2 µM (active); in assay [3], 31.5 µM (active); in assay [5], 40 µM (active); in assay [6], 25.2 µM (active); in [9], 40 µM (active). In addition, the activity change, positive = activation in assay [4] was -61.8% (inactive). The Potency result in [7] is “inactive”.

`[O-][n+]1ccccc1SSc1cccc[n+]1[O-]`: the Potency in assay [1] is 0.117 µM (active); in [3], 0.259 µM (active); in [6] it was 1.31 µM (active); in [9], 0.165 µM (active). In addition, the activity change, positive = activation in assay [4] was -64% [at 19 µM] (inactive).

Regarding `O=C1CCCCCN1SSN1CCCCCC1=O`, the Potency was 43.6 µM (active) in assay [1] and 54.5 µM (active) in assay [3]. Also, the activity change, positive = activation in assay [4] is -43.7% (inactive). The Potency entry in assay [6] and in assay [7] was “inactive” throughout.

For the molecule `CC(C)c1ccc2c(c1)CC[C@H]1[C@](C)(CN)CCC[C@]21C`, the Potency was 49 µM (active) in assay [1]; 68.6 µM (active) in [3]; 13.8 µM (active) in assay [5]; 11 µM (active) in assay [6]; 11 µM (active) in assay [9]. Besides, the activity change, positive = activation in assay [4] was -75.7% (inactive). The Potency result in assay [7] is “inactive”.
